Measurements taken from PubChem BioAssay (Tox21).
Values joined by “and” are separate entries in the source; they are usually repeats but may differ in a detail not shown here. Equal values may be shown once. Records with an inconclusive call do not appear. Where a call stands in place of a potency, no number is given. A structure can be active in one record and inactive in another. Active and inactive are the calls of the source. The call rests on the fitted dose curve; in most records, active means well fitted curve in the direction sought with a large enough effect in the repeat runs; inconclusive means weak or mixed curves; inactive means no such curve, though single readings can be large; an effect the other way counts as inactive or inconclusive.

Experiments:
[1] = biological target: Cytochrome P450 2D6 (Homo sapiens) (UniProt P10635); assay: Cytochrome P450 Family 2 Subfamily D Member 6 (CYP2D6) small molecule antagonists: luciferase reporter qHTS assay (AID 1671196); conditions: P450-Glo CYP2D6 enzyme assay, luciferin luminescence, 1 h; series mostly up to 115 µM; further: nearly all actives have a fitted effect of over 50% in size; further: potency means the concentration at half of the fitted maximal effect
Sequence of Cytochrome P450 2D6 (Homo sapiens) (P10635 whole entry, looked up): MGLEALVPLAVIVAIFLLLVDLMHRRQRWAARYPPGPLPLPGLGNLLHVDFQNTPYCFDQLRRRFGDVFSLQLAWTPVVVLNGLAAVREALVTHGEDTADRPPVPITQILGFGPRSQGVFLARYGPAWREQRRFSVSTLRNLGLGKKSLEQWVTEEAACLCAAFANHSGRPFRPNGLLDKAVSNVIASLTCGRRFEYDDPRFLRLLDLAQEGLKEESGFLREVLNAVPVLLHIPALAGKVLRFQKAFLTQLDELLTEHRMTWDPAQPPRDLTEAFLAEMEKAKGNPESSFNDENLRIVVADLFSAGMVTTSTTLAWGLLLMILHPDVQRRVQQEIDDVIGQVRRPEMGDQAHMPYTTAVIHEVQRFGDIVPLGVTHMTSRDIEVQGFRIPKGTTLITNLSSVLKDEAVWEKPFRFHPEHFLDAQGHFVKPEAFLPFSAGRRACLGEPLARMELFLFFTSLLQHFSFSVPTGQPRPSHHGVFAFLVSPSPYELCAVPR
Method in brief: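 Cell-free P450-Glo system: CYP2D6 with proluciferin substrate was pre-incubated with compound for 10 min, then reacted with NADPH regeneration for 1 h at room temperature. Luciferin product was detected after 20 min, and data were reported as relative luminescence units.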

[2] = biological target: Cytochrome P450 2C19 (Homo sapiens) (UniProt P33261); assay: Cytochrome P450 Family 2 Subfamily C Member 19 (CYP2C19) small molecule antagonists: luciferase reporter qHTS assay (AID 1671197); conditions: P450-Glo CYP2C19 enzyme, luciferin luminescence, 1 h; series mostly up to 115 µM; further: nearly all actives have a fitted effect of over 65% in size; further: potency means the concentration at half of the fitted maximal effect
Sequence of Cytochrome P450 2C19 (Homo sapiens) (P33261 whole entry, looked up): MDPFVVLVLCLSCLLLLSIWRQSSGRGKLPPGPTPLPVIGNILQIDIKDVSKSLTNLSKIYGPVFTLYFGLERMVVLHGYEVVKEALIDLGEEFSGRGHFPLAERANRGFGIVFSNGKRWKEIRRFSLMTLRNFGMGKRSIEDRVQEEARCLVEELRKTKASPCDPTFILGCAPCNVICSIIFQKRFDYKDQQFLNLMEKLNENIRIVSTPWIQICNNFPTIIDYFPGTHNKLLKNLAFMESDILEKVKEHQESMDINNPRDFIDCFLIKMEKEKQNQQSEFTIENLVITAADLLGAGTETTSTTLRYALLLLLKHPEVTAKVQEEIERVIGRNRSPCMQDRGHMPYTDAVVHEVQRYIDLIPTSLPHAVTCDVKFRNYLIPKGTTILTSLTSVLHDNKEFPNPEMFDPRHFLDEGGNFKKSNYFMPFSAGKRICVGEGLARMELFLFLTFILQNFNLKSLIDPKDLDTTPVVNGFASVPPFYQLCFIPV
Method in brief: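 CYP2C19 P450-Glo, 1536-well qHTS. Cpd + enzyme/proluciferin substrate 10 min RT; + NADPH regen, 37C 1 h; stop with luciferin detection reagent, 20 min RT, luminescence (RLU). Pos ctrl ketoconazole.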

[3] = biological target: Cytochrome P450 2C9 (Homo sapiens) (UniProt P11712); assay: Cytochrome P450 Family 2 Subfamily C Member 9 (CYP2C9) small molecule antagonists: luciferase reporter qHTS assay (AID 1671198); conditions: P450-Glo CYP2C9 enzyme assay, luciferin luminescence; series mostly up to 115 µM; further: nearly all actives have a fitted effect of over 50% in size; further: potency means the concentration at half of the fitted maximal effect
Sequence of Cytochrome P450 2C9 (Homo sapiens) (P11712 whole entry, looked up): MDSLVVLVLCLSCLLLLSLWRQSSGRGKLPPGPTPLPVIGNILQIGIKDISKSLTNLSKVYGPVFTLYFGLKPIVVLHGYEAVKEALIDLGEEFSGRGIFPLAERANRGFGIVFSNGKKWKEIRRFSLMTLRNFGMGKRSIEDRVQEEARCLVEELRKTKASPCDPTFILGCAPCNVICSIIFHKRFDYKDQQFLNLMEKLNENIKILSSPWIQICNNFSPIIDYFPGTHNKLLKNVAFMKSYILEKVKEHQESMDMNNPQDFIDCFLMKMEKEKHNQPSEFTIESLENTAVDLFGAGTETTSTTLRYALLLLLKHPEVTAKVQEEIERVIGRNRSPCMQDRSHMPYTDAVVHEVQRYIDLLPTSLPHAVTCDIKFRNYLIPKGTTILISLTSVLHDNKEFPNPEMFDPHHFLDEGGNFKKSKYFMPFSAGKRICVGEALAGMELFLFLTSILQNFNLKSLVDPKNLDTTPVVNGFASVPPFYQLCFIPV
Method in brief: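 Enzyme-substrate mix preincubated with compound 10 min at room temperature; reaction started with NADPH regeneration solution, 1 h 37C. Luminescent luciferin product read after 20 min detection reagent.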

[4] = biological target: Cytochrome P450 1A2 (Homo sapiens) (UniProt P05177); assay: Cytochrome P450 Family 1 Subfamily A Member 2 (CYP1A2) small molecule antagonists: luciferase reporter qHTS assay (AID 1671199); conditions: P450-Glo CYP1A2 enzyme, luciferin luminescence, 1 h; series mostly up to 115 µM; further: nearly all actives have a fitted effect of over 50% in size; further: potency means the concentration at half of the fitted maximal effect
Sequence of Cytochrome P450 1A2 (Homo sapiens) (P05177 whole entry, looked up): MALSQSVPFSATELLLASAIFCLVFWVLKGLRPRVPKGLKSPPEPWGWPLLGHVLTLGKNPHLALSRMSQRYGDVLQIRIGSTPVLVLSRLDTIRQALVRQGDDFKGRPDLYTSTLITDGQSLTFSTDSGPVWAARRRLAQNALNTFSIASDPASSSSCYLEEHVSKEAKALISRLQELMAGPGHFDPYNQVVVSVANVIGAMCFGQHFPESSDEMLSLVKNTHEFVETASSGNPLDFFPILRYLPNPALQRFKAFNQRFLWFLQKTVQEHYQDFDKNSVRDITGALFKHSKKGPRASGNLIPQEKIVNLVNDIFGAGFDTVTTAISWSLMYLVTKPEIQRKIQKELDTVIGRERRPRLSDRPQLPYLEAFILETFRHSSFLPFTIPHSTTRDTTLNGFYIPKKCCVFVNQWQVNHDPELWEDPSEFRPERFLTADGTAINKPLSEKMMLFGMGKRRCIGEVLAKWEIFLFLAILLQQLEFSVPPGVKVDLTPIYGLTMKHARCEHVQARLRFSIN
Method in brief: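 P450-Glo CYP1A2 enzyme–proluciferin substrate mix with compound 10 min at room temperature, then NADPH regeneration 1 h at room temperature. Luciferin detection reagent added, luminescence read after 20 min; furafylline positive control.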

[5] = biological target: Voltage-gated inwardly rectifying potassium channel KCNH2 (Homo sapiens) (UniProt Q12809); assay: Human Ether-a-go-go-Related Gene (hERG) channel small molecule antagonists: fluorescence cell-based qHTS assay (AID 1671200); conditions: hERG-U2OS cells, FluxOR thallium flux fluorescence; series mostly up to 76.8 µM;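 further: hERG-expressing U2OS cells given a thallium stimulus after FluxOR II dye loading; nearly all actives have a fitted effect of over 50% in size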
Sequence of Voltage-gated inwardly rectifying potassium channel KCNH2 (Homo sapiens) (Q12809 whole entry, looked up): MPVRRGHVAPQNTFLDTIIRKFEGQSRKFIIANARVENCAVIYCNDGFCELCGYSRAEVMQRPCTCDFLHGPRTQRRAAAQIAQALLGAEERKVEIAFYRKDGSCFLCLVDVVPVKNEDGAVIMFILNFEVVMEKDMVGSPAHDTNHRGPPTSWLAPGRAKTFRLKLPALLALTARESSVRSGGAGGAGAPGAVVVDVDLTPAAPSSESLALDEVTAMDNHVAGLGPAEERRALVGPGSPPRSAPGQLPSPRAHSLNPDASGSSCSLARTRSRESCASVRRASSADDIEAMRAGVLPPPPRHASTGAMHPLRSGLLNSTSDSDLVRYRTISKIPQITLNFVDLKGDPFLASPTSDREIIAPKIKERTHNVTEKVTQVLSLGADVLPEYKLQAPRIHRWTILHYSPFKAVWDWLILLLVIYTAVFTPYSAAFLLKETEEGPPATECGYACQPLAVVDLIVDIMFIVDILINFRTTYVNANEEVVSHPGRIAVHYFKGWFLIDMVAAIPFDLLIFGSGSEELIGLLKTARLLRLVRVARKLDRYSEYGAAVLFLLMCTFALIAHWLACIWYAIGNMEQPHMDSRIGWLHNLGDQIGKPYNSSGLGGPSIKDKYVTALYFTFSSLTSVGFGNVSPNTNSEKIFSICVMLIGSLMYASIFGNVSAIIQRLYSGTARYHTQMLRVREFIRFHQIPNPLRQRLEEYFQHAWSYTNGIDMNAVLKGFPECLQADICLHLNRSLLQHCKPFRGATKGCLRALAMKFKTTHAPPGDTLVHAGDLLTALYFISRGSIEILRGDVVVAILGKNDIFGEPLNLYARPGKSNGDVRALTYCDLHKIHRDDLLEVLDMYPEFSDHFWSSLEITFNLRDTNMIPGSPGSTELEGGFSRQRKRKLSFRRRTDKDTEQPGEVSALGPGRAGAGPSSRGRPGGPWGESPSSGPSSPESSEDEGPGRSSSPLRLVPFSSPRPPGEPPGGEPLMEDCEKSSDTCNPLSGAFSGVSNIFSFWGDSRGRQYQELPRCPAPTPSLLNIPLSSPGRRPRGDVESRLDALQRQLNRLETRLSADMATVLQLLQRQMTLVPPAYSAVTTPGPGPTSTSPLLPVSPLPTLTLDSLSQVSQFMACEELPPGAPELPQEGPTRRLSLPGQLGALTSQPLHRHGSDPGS
Method in brief: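 Measured: Tl+ flux via fluorescence (480/540 nm) in hERG-expressing U2OS cells after 1 h dye loading at room temperature.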

[6] = biological target: Cytochrome P450 3A4 (Homo sapiens) (UniProt P08684); assay: Cytochrome P450 Family 3 Subfamily A Member 4 (CYP3A4) small molecule antagonists: luciferase reporter qHTS assay (AID 1671201); conditions: P450-Glo CYP3A4 enzyme, luciferin luminescence, 1 h; series mostly up to 115 µM; further: nearly all actives have a fitted effect of over 50% in size; further: potency means the concentration at half of the fitted maximal effect
Sequence of Cytochrome P450 3A4 (Homo sapiens) (P08684 whole entry, looked up): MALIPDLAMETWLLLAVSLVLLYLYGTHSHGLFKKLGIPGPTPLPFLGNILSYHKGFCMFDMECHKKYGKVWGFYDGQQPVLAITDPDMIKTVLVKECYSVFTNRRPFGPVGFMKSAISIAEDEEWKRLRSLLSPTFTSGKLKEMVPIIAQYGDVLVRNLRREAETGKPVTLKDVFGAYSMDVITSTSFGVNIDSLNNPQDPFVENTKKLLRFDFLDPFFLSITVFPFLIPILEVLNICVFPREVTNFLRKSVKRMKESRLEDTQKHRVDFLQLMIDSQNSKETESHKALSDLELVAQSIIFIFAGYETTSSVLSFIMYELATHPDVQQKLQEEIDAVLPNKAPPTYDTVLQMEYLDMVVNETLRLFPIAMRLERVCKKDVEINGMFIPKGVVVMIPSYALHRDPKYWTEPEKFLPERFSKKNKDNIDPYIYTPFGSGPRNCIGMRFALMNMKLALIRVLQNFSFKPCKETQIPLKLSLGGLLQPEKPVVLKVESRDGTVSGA
Method in brief: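 Setup: enzyme-substrate mix, compound pin transfer, 10 min RT. Reaction: NADPH regeneration solution, 1 h RT. Readout: detection reagent stops turnover, luminescence measured after 20 min, expressed in relative luminescence units.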

Structure (SMILES) | Potency [1] | Potency [2] | Potency [3] | Potency [4] | Potency [5] | Potency [6]
CCC(C)CO (stereo not drawn) | inactive | 35.1 µM (active) and inactive | inactive | inactive | inactive | inactive
NC=O | inactive | inactive | inactive | inactive | inactive | inactive
Cc1cccc(N(C)C(=S)Oc2ccc3ccccc3c2)c1 | inactive | 1.26 µM (active) and 977 nM (active) | 8.94 µM (active) and 6.92 µM (active) | 10 µM (active) and 9.77 µM (active) |  | 
O=C(O)c1ccccc1Nc1cccc(C(F)(F)F)c1 | inactive | inactive | 63.3 µM (active) | 35.6 µM (active) | inactive | inactive
C/C=C/C(=O)O | inactive | inactive | inactive | inactive | inactive | inactive
O=C(Nc1ccc(Cl)cc1)Nc1ccc(Cl)c(Cl)c1 | inactive | 5 µM (active) and 7.1 µM (active) and 8.71 µM (active) | 5 µM (active) and 5.64 µM (active) and 4.9 µM (active) | 17.8 µM (active) and 22.4 µM (active) and 17.4 µM (active) | inactive | inactive
CC(C)OB(OC(C)C)OC(C)C | inactive | 40 µM (active) and inactive | inactive | inactive | inactive | inactive
Nc1ccc(Nc2ccccc2)cc1 | 35.2 µM (active) and 35.6 µM (active) | 24.9 µM (active) and 10 µM (active) and 12.6 µM (active) | 15.7 µM (active) and 25.2 µM (active) and 10 µM (active) | 35.2 µM (active) and 35.6 µM (active) and 31.7 µM (active) | inactive | 5.58 µM (active) and 11.3 µM (active) and 7.96 µM (active)
c1ccncc1 | inactive | inactive | inactive | inactive | inactive | inactive
Clc1nc(Cl)c(Cl)c(Cl)c1Cl | inactive | 31.9 µM (active) | inactive | inactive | inactive | inactive
CC(=O)c1ccccn1 | inactive | 20.2 µM (active) and inactive | inactive | 64 µM (active) and inactive | inactive | inactive
CC(C(=O)O)c1cccc(C(=O)c2ccccc2)c1 (stereo not drawn) | inactive | 39.9 µM (active) | 31.7 µM (active) and 30.9 µM (active) | inactive and 24.5 µM (active) | inactive | inactive
CCCCC(CC)COC(=O)c1ccc(N(C)C)cc1 (stereo not drawn) | 30.9 µM (active) | 40.1 µM (active) and 20 µM (active) and 6.92 µM (active) | 31.9 µM (active) and 17.8 µM (active) and 15.5 µM (active) | 12.7 µM (active) and 7.1 µM (active) and 4.56 µM (active) | inactive | inactive
CC(C)OC=O | inactive | inactive | inactive | inactive | inactive | inactive
CC(=O)Oc1ccccc1C(=O)Nc1ncc([N+](=O)[O-])s1 | 7.25 µM (active) and 7.76 µM (active) | 3.63 µM (active) and 2.45 µM (active) | 4.57 µM (active) and 2.75 µM (active) | 6.46 µM (active) and 7.76 µM (active) | inactive | 
CC(=O)O[C@]1(C(C)=O)CC[C@H]2[C@@H]3C=C(Cl)C4=CC(=O)[C@@H]5C[C@@H]5[C@]4(C)[C@H]3CC[C@@]21C | inactive | inactive and 39.9 µM (active) | 15.9 µM (active) and 31.7 µM (active) and 13.8 µM (active) | inactive | inactive | inactive
O=Cc1ccccc1O | inactive | inactive | inactive | inactive | inactive | inactive
C=C(C)C1CC=C(C)CC1 (stereo not drawn) | inactive | inactive | inactive | inactive | inactive | inactive
COC(=O)c1ccccc1 | inactive | inactive | inactive | inactive | inactive | inactive
C#C[C@]1(O)CC[C@H]2[C@@H]3CCc4cc(OC)ccc4[C@H]3CC[C@@]21C | inactive | 3.56 µM (active) and 2.19 µM (active) | 5.64 µM (active) and 6.92 µM (active) | 7.1 µM (active) and 9.77 µM (active) | inactive | 
Cc1cccc([N+](=O)[O-])c1C | inactive | inactive | inactive | inactive | inactive | inactive
C=CC(C)(CCC=C(C)C)OC(C)=O (stereo not drawn) | inactive | inactive and 17.8 µM (active) | inactive and 35.6 µM (active) | inactive | inactive | inactive and 28.3 µM (active)

Structure (SMILES) | Potency [1] | Potency [2] | Potency [3] | Potency [4] | Potency [5] | Potency [6]
CC1=CC2C3CC(C=C3C)C2C1 (stereo not drawn) | inactive | inactive and 39.9 µM (active) | inactive | inactive | inactive | inactive and 12.6 µM (active)
COc1ccccc1/C=C/C=O | inactive | 39.9 µM (active) | inactive | 29 µM (active) and 25.2 µM (active) | inactive | inactive
Cc1cccc(C(=O)O)c1 | inactive | inactive | inactive | inactive | inactive | inactive
c1ccc(Nc2ccccc2)cc1 | inactive | 4.48 µM (active) and 22.4 µM (active) | 35.6 µM (active) and 39.9 µM (active) | 35.6 µM (active) | inactive | 3.17 µM (active) and inactive
CCC(C)(O)CCCC(C)C (stereo not drawn) | inactive | inactive | inactive | inactive | inactive | inactive
O=C(c1ccccc1)c1ccccc1O | 40.9 µM (active) | 3.65 µM (active) and 22.4 µM (active) | 40.9 µM (active) and 63.3 µM (active) | 11.5 µM (active) and 15.9 µM (active) | inactive | inactive
CN(C)CCC=C1c2ccccc2CCc2ccccc21 | 2.52 µM (active) and 5.64 µM (active) and 5.49 µM (active) | 7.97 µM (active) and 31.7 µM (active) | inactive | inactive |  | inactive
O=C(c1ccccc1)c1ccc(O)cc1O | 8.12 µM (active) and 20 µM (active) | 9.11 µM (active) and 22.4 µM (active) | 57.5 µM (active) and 39.9 µM (active) | 25.7 µM (active) and 31.7 µM (active) | inactive | 14.4 µM (active) and 25.2 µM (active)
CCOC(=O)C(C#N)=C(c1ccccc1)c1ccccc1 | inactive | 5.64 µM (active) and 4.9 µM (active) | 5.03 µM (active) and 4.9 µM (active) | 3.56 µM (active) and 1.62 µM (active) | inactive | inactive
CC(=O)CC/C=C(\C)CCC=C(C)C | inactive | inactive and 39.9 µM (active) | inactive and 35.6 µM (active) | inactive and 39.9 µM (active) | inactive | inactive and 17.8 µM (active)
Cc1ncc[nH]1 | inactive | 39.8 µM (active) and inactive | inactive | inactive | inactive | 
COc1ccc(C(=O)CC(=O)c2ccc(C(C)(C)C)cc2)cc1 | 38.3 µM (active) and inactive | 8.57 µM (active) and inactive | 21.5 µM (active) | 34.1 µM (active) | inactive | inactive
C[C@]12CCC(=O)C=C1CC[C@@H]1[C@@H]2C(=O)C[C@@]2(C)[C@H]1CC[C@]2(O)C(=O)CO | inactive | 25.2 µM (active) | inactive | inactive | inactive | inactive
OCCO | 34.6 µM (active) and inactive | inactive | inactive | inactive | inactive | inactive
S=C(NC1CCCCC1)NC1CCCCC1 | 31.1 µM (active) and 22.4 µM (active) | 7.81 µM (active) and 8.94 µM (active) | 12.4 µM (active) and 35.6 µM (active) | 78.1 µM (active) and inactive | inactive | 17.5 µM (active) and 28.3 µM (active)
CC1=CCC(C(C)(C)O)CC1 (stereo not drawn) | inactive | inactive | inactive | inactive | inactive | inactive
OC1CCCCCCCCCCC1 | inactive |  | inactive | 25.2 µM (active) | inactive | 
O=C(/C=C/C=C/c1ccc2c(c1)OCO2)N1CCCCC1 | 63.4 µM (active) and 44.8 µM (active) |  | 12.7 µM (active) and 35.6 µM (active) | 28.3 µM (active) and 22.4 µM (active) | inactive | 
Cc1c(OCC(F)(F)F)ccnc1CS(=O)c1nc2ccccc2[nH]1 (stereo not drawn) | 2.83 µM (active) and 1.23 µM (active) |  | 35.6 µM (active) and 12.3 µM (active) | 31.7 µM (active) and 13.8 µM (active) | inactive | 
c1ccc2c(c1)Oc1ccccc1S2 | inactive | inactive and 71 µM (active) |  | 12.8 µM (active) and 8.94 µM (active) |  | inactive
Cc1ccc(C)c(O)c1C | inactive | inactive |  | 28.1 µM (active) and 28.3 µM (active) | inactive | inactive
C[C@]12CC[C@H]3[C@@H](CCC4=CC(=O)CC[C@@]43C)[C@@H]1CC[C@@H]2C(=O)CO | inactive | 7.1 µM (active) and 8.71 µM (active) | 39.9 µM (active) and 27.5 µM (active) |  | inactive | inactive
